# From PubChem BioAssay
# This is a sample that favours compounds with a hit; in the whole collection about 3.1% have one here.
# Autofluor counter = flagged as autofluorescent in microsphere protease counterscreen | compound autofluorescence counterscreen, microsphere flow cytometry; active compounds read high | 360,000 tested, 3.1% active | fluorescence intensity (no concentration beside the values); in the data active means fluorescence intensity above about 16000; inconclusive means no clear call, values can overlap the other calls
# BoNT A protease = inhibitors of Botulinum neurotoxin A light chain protease | multiplex microsphere protease substrate cleavage, flow cytometry | inhibition, % at 10 µM | 360,000 tested, 0.17% active | AID 588499; further: plate controls were buffer without enzyme for full effect and enzyme alone for no effect
# Anthrax LF prot = blocks Bacillus anthracis lethal factor protease; inhibition, % at 10 µM; 360,000 tested, 0.12% active; multiplex microsphere protease cleavage assay, LF; further: plate controls were buffer without enzyme for full effect and enzyme alone for no effect
# BoNT-F LC inh = BoNT F light chain protease inhibition | 360,000 tested, 0.22% active | Multiplex microsphere protease cleavage assay, flow cytometry | AID 588497 | inhibition, % at 10 µM; in the data active means inhibition above about 35%, passing the limit was not always enough; inconclusive means no clear call, values can overlap the other calls; further: plate controls were buffer without enzyme for full effect and enzyme alone for no effect
# SSB-PriA inh = K. pneumoniae PriA-SSBct interaction inhibition | AlphaScreen SSBct-PriA binding, biotinylated peptide | inhibition, % at 33 µM | 430,000 tested, 0.6% active | AID 1272365; in the data active means inhibition mostly above about 37%, no sharp cut-off; inactive means mostly below about 20%;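 further: plate controls were negative control peptide for no effect and reference peptide for full effect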
# The depositor's hits bear a star; ? = inconclusive; . = no result shown. Unless noted, no stated cut-off is given here; in the data, active means inhibition above about 30%; inconclusive means no clear call, values can overlap the other calls; inactive means below that.
SMILES,Autofluor counter,BoNT A protease,Anthrax LF prot,BoNT-F LC inh,SSB-PriA inh
c1ccc(CNc2nc(-c3ccccn3)nc3ccccc23)cc1,3346,-6.0,-6.9,-26.2,64.2*
COc1ccc2ncc(S(=O)(=O)c3ccc(C)c(C)c3)c(N3CCCC3)c2c1,.,.,.,.,-3.0
COc1ccccc1C(=O)Nc1c(C)n(C)n(-c2ccccc2)c1=O,22949*,-1.1,0.1,-1.0,-13.0
O=[N+]([O-])c1cc(Cl)ccc1N1CCCCC1,3381,-1.1,-3.9,-3.9,29.6
COc1cc2c(cc1NC(=O)CCCCCN1C(=O)CCC1=O)oc1ccccc12,24230*,-0.5,-0.5,-2.5,0.8
CCOC(=O)c1oc2ccccc2c1NC(=O)c1cccc(OC)c1,22777*,1.4,-0.9,-1.3,-13.6
COc1ccc(CC(=O)NC(C)c2nnc(SCC(=O)c3ccc(OC)cc3)n2C)cc1 (stereo not given),4304,-0.6,-2.4,-1.9,23.2
O=C(CCc1ccc(S(=O)(=O)NCCc2ccccc2)cc1)NCc1ccc2c(c1)OCO2,24716*,-2.8,-0.8,-1.8,-13.2
COc1cccc(NC(=O)Nc2ccc(Br)cn2)c1,4317,-0.6,-7.8,-1.5,-8.6
Cc1onc(-c2c(Cl)cccc2Cl)c1C(=O)NC(=N)N1CCOCC1,.,.,.,.,9.2
CCc1nc(Nc2ccncc2)c2oc3ccccc3c2n1,20587*,-0.1,-1.3,-1.7,-1.9
CN(C)CCCn1c(=O)n(CCc2ccccc2)c(=O)c2c3c(sc21)CCCCC3,3872,-0.3,-0.5,10.2,-7.0
CC(C)c1nc2sc3ccccc3c(=O)c2c(=O)n1Cc1ccccc1,3628,?,-19.3,?,-7.0
O=C(Cc1ccc(F)cc1)c1ccc(O)cc1O,19761*,1.1,-1.1,1.0,11.6
CC(=O)N1CCC(c2nnc(-c3ccco3)o2)CC1,.,.,.,.,3.0
COc1ccc(-c2cc(-c3cccs3)nc(OC)c2C#N)cc1OC,2111,2.1,-0.5,-5.3,-39.4
CCCC1C(c2ccc(OC)cc2)C(C#N)(C#N)C2(C#N)CC1(N)NC2=O (stereo not given),20036*,1.1,-1.1,0.9,-11.6
CCOc1ccc(C(=S)N2CCOCC2)cc1OCC,23260*,-0.7,1.5,-0.1,-12.3
Cc1ccc2c(ccc[n+]2CC(=O)c2ccccc2)c1,3508,1.0,-2.5,-4.0,-2.7
CC(=O)Nc1ccc(CN2CCN(c3cccc(C(F)(F)F)c3)CC2)cc1,17158*,-1.9,-2.3,-2.8,2.1
Cc1ccc(NC(=O)OCC(F)(F)C(F)F)cc1NC(=O)OCC(F)(F)C(F)F,21692*,?,-8.6,-8.0,-16.4
CNC(=O)c1csc(-c2ccc(Cl)cc2)n1,3414,0.9,0.6,8.2,-10.5
COCCNC(=O)Nc1nc2c(C)ccc(Cl)c2s1,.,.,.,.,3.0
Clc1ccc2nc(Nc3ccncc3)nc(-c3ccccc3)c2c1,.,.,.,.,-7.0
Cc1ccc(NS(=O)(=O)c2cccc(C(=O)NCC(c3cccs3)N(C)C)c2)cc1 (stereo not given),4015,-0.6,-0.8,-3.5,-3.7
SMILES,Autofluor counter,BoNT A protease,Anthrax LF prot,BoNT-F LC inh,SSB-PriA inh
CCN1C(=O)/C(=C/N(C)C)c2ccccc21,16312*,-0.2,1.8,-4.8,-10.1
COCCOC(=O)c1c(C)oc2ccc(OC(=O)COc3c(F)c(F)c(F)c(F)c3F)cc12,22277*,1.9,-1.4,6.0,-21.3
NC(=NOC(=O)CCCc1ccccc1)c1cccc([N+](=O)[O-])c1,.,.,.,.,7.9
CCn1c(SCC(=O)N2CCN(c3ccccc3)CC2)nnc1-c1cc2cc(Cl)ccc2o1,22674*,?,-2.9,0.1,-16.4
CCOC(=O)c1c(N)nn(C(=O)c2ccccc2F)c1-c1ccc(OC)cc1,3958,-0.8,-0.8,1.1,-0.3
COc1ccc(C)cc1S(=O)(=O)NC1CCCC1,3104,-0.4,-4.9,-2.1,-7.7
CCCCNC(=O)OCCNC(=O)NC,18838*,?,-18.5,9.2,-6.7
O=C(c1cccs1)N(CCCn1ccnc1)c1nc2c(Cl)cccc2s1,.,.,.,.,77.0*
COc1ccc(S(=O)(=O)CC(=O)N2CCC(Oc3nc4ccccc4s3)CC2)cc1,.,.,.,.,-5.0
CNC(=O)Cc1csc(NC(=O)C2CCN(c3cc(-c4ccccc4)ncn3)CC2)n1,.,.,.,.,1.0
O=C1C=C(NCC2CCCO2)C2(CCCCC2)O1 (stereo not given),19832*,2.5,-2.6,2.2,-25.7
CCCOc1ccccc1C1CC(=O)Nc2cc3c(cc21)OCCO3 (stereo not given),4558,-0.4,1.3,24.0,7.5
Cc1cc(C(F)(F)F)nn1CCCNC(=O)c1cnccn1,23254*,?,-2.3,-0.4,-10.7
COc1cc(NC(=O)c2ccco2)c(OC)cc1NC(=O)CCC(=O)Nc1cc(C)cc(C)c1,20576*,-3.0,-1.5,-5.0,6.7
COc1cccc(S(=O)(=O)NCc2ccc(C(=O)NCc3ccco3)cc2)c1,25859*,-6.4,0.7,-5.9,-12.0
Cc1ccc(S(=O)(=O)N2CCOCC2)cc1C(=O)Nc1nc(-c2cccnc2)cs1,11126,-1.0,-0.7,-5.7,-11.9
COCCNC(=O)Nc1cccc(N2CCCC2=O)c1,.,.,.,.,1.0
CC1CCCC(NC(=O)COC(=O)Cc2ccc(Cl)cc2)C1C (stereo not given),3543,0.2,3.3,-4.9,-13.5
CN(C)S(=O)(=O)c1ccc(-c2nnc(NC(=O)c3cccs3)o2)cc1,.,.,.,.,-18.0
O=C(NCCCN1CCOC(c2ccccc2)C1)C(=O)NCc1cccs1 (stereo not given),.,.,.,.,-5.0
CCCCCOc1ccc(NC(=O)CSc2cccc3cccnc23)cc1,2533,-0.3,-0.2,-3.8,78.8*
O=C(Nc1ccccn1)Nc1c[nH]c2ccccc12,.,.,.,.,30.0
CC(C)(C)NC(=O)CN(Cc1cccs1)C(=O)C1COc2ccccc2O1 (stereo not given),23568*,-0.7,0.1,-1.3,-15.8
Cc1nc(SCC(=O)Nc2ccc3c(c2)OCCO3)c2oc3ccccc3c2n1,20676*,0.3,0.9,0.2,-7.8
O=C1COc2ccc(C(=O)CSc3nnc(Cc4cccs4)n3-c3ccc(Cl)cc3)cc2N1,17966*,7.2,1.5,10.6,1.7
SMILES,Autofluor counter,BoNT A protease,Anthrax LF prot,BoNT-F LC inh,SSB-PriA inh
O=C(NCc1ccccc1)c1c[nH]c2cc3c(cc2c1=O)OCCO3,16706*,-0.7,-3.8,0.4,-4.8
COC(=O)c1sccc1NC(=O)c1c(F)c(F)c(F)c(F)c1F,5625,1.3,-1.0,4.5,-14.4
O=C(c1cc(-c2ccc(F)cc2)n[nH]1)N1CCN(c2nc(-c3ccsc3)cs2)CC1,.,.,.,.,-4.0
Cc1ccc(NC(=O)CSc2nnc(-c3ccncc3)n2N)cc1C,24163*,-1.4,-0.5,-4.5,-7.8
O=C(Nc1ccc(Br)cc1)c1ccc(F)c(S(=O)(=O)N2CCN(c3ccccn3)CC2)c1,4020,0.0,-4.8,3.0,-1.2
O=C(CSc1ncn(-c2ccccc2)n1)N1CCc2ccccc21,4546,1.3,-0.5,-7.5,0.1
COc1ccc(SCC(=O)Nc2nc3c(Br)cccc3s2)cc1,.,.,.,.,-6.0
CCn1c(=O)cc(OCC(=O)NCc2cccnc2)c2ccccc21,23271*,?,0.3,-3.0,-5.3
O=C1c2cnc3nc(SCc4cccc(Cl)c4)nn3c2CC2c3ccccc3CCN12 (stereo not given),21140*,-0.4,0.4,-1.2,-18.8
COc1ccc(OC)c(N2C(=O)C(Cl)=C(N3CCCCC3)C2=O)c1,21020*,8.7,1.5,9.1,-7.2
CN(C)c1ncc(Br)c2ncccc12,.,.,.,.,-11.0
